Test [1] is described as follows: CCTE_Harrill_HTTr_Viability_MCF7: CCTE's 6-hour Cell Viability Assessment for the High-Throughput Transcriptomics (HTTr) Platform, in MCF-7 cells cultured in DMEM + 10% fetal bovine serum, Harrill Lab (AID 2284010). The procedure, abridged:
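Propidium iodide exclusion, imaged by high-content analysis, gauged viability after a six-hour exposure across eight concentrations. Cells were MCF-7 grown in DMEM with 10% fetal bovine serum; fits run in both directions against DMSO.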

Test [2] is described as follows: CCTE_Harrill_HTTr_CellCount_MCF7: CCTE's Cell Proliferation Assessment for the High-Throughput Transcriptomics (HTTr) Platform, Harrill Lab (AID 2284012; active = hit-call score of the fitted dose curve at least 0.9, where 1 is the maximum;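 note: cells exposed to compound for six hours; intended direction is loss of nuclei count meaning fewer cells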). The procedure, abridged: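 Cell count from high-content imaging of Hoechst-labeled nuclei serves as viability/growth readout. Chemicals were applied to MCF-7 cells in eight concentrations for six hours, with fitting in both directions relative to DMSO.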

Test [3] in a line: CCTE_Harrill_HTTr_Apoptosis_MCF7: CCTE's 6-hour Apoptosis Assessment for the High-Throughput Transcriptomics (HTTr) Platform, in MCF-7 cells cultured in DMEM + 10% fetal bovine serum, Harrill Lab (AID 2284011). The procedure, abridged:
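MCF-7 (DMEM + 10% FBS), 384-well; 8-pt dilution series, 6 h chemical exposure; caspase-3/7 activation via CellEvent Caspase 3/7 Green, HCI; bidirectional fit vs DMSO.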

Inconclusive results are not listed. Calls of active or inactive are those of the source. Rule for the calls, unless noted: active = hit-call score of the fitted dose curve at least 0.9, where 1 is the maximum; inactive = score below 0.9.

From PubChem BioAssay (EPA / NIEHS) come the findings set out here.

Regarding `Cc1ccc(C(C)C)cc1O`, the outcome in test [1] and in test [2] was inactive.

Turning to `O=P(c1ccccc1)(c1ccccc1)c1ccccc1`, the outcome in test [1], in test [3] and in test [2] was inactive.

For the compound `O=C(O)COCCN1CCN(C(c2ccccc2)c2ccc(Cl)cc2)CC1` (stereo not drawn), the result in test [1] and in test [2] was inactive.

Regarding `COc1ccc(O)cc1`, the outcome in test [1] and in test [2] was inactive.

As for `CC(=O)/C=C/C1=C(C)CCCC1(C)C`, the result in test [1], in test [3] and in test [2] was inactive.

Consider `CC(c1cc2ccccc2s1)N(O)C(N)=O` (stereo not drawn), for which the result in test [1] and in test [2] was inactive.

As for `OCCOCCOCCOCCO`, the outcome in test [1] and in test [2] was inactive.

On to `CCCCCCCCCCCCCCCC(=O)O`, for which the outcome in test [1] and in test [2] was inactive.

Turning to `C=O`, the outcome in test [1] and in test [2] was inactive.

For the compound `CC(=O)C(=O)O`, the result in test [1], in test [3] and in test [2] was inactive.

For `Cc1ccc(O)c(C(C)(C)C)c1`, the outcome in test [1], in test [3] and in test [2] was inactive.

With `CN(C)CCOCCN(C)C`, the result in test [1] and in test [2] was inactive.
